About 16,000 (7.3%) of roughly 220,000 compounds were called active. Inconclusive results (about 25%) are left out. The call rests on the fitted dose curve; in most records, active means well fitted inhibition curve with a large enough effect (not every such curve was filed as active); inconclusive means small, poorly fitted or top-dose-only effect, or another doubt; inactive means no such curve, though single readings can be large or run the other way. For the sample, actives were picked, then their nearest neighbours and some compounds at random.

The values that follow come from PubChem BioAssay AID1030 (National Center for Advancing Translational Sciences (NCATS), 2008).
Potency means the concentration at half of the fitted maximal effect.

The target in this assay is Aldehyde dehydrogenase 1A1 (Homo sapiens) (UniProt P00352). In words: qHTS Assay for Inhibitors of Aldehyde Dehydrogenase 1 (ALDH1A1).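 On activity, negative = inhibition: plate controls were no enzyme wells and a reference inhibitor.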 The following applies: Purified ALDH1A1, NADH fluorescence, propionaldehyde substrate; series mostly up to 75.3 µM; activity, negative = inhibition: at the top concentration.
Aldehyde dehydrogenase 1A1 (Homo sapiens), sequence (P00352 whole entry, looked up): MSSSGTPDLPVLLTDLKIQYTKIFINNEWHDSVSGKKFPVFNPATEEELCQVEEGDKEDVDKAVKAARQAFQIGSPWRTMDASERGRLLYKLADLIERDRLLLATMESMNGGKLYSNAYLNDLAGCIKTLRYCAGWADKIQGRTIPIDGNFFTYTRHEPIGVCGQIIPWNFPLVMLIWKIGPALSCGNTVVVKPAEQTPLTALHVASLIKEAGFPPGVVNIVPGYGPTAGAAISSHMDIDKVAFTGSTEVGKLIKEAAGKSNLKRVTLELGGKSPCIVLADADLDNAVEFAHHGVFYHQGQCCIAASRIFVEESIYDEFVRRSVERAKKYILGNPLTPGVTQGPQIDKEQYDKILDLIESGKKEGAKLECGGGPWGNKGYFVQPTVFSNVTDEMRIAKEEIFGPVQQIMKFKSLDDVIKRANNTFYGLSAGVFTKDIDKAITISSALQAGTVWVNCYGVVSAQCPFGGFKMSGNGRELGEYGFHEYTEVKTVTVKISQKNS
As for `O=C(CCc1ccccc1)Nc1ncc([N+](=O)[O-])s1`, the “activity, negative = inhibition” value is 4.4% (inactive).

Turning to `Cc1cccc(OCc2ccc(C(=O)Nc3ccc(F)cc3)cc2)c1`, the “activity, negative = inhibition” value is 7.42% (inactive). Same read-out and setting: under `COc1cc(CCC(=O)OCC(=O)Nc2cccc(S(N)(=O)=O)c2)cc(OC)c1OC` stands -5.58% (inactive). `CC(=O)Nc1ccc(OCC(=O)NCc2ccc(C)cc2)cc1`: the “activity, negative = inhibition” value was -1.99% (inactive).

In the case of `Cc1ccc(O)c(NC(=S)NC(=O)COc2ccc(Br)cc2)c1`, the “activity, negative = inhibition” value is -1.2% (inactive).

With `C=CCNc1scc(-c2ccccc2)[n+]1CC=C`, the “activity, negative = inhibition” value was 6.41% (inactive).

In the case of `CSc1nc2nc(-c3cccc(C(F)(F)F)c3)ccn2n1`, the “activity, negative = inhibition” value was 0.606% (inactive). As to `CC(=O)Cn1ncc(N2CCOCC2)c(Br)c1=O`, the “activity, negative = inhibition” value was 3.21% (inactive). `OCC1(Cc2ccccc2C(F)(F)F)CCN(Cc2cccc3cnccc23)CC1`: the “activity, negative = inhibition” value was -3.56% (inactive). As for `COc1cccc(NC(=O)C(C)Oc2ccccc2)c1` (stereo not given), the “activity, negative = inhibition” value was 2.31% (inactive). Still for that read-out and setting: under `Cc1cc(NC(=O)CSc2nc3ccccc3n2CC(C)C)no1` stands 2.17% (inactive). For `Cn1nnnc1NCc1ccc(Cl)c(Cl)c1`, the “activity, negative = inhibition” value was 1.56% (inactive). With `O=C(Nc1ccc(C(=O)O)cc1)/C(=C/c1ccc([N+](=O)[O-])cc1)NC(=O)c1ccccc1`, the “activity, negative = inhibition” value is 3.09% (inactive). Turning to `CCOC(=O)C(NC(C)=O)C(=O)Nc1ccc(OC)cc1` (stereo not given), the “activity, negative = inhibition” value is 6.93% (inactive). Take `NS(=O)(=O)c1ccc(NC(=S)NC(=O)c2cccnc2)cc1`: the “activity, negative = inhibition” value is 3.62% (inactive). Regarding `Fc1ccc(CNc2nc3ccccc3n3nnnc23)cc1`, the “activity, negative = inhibition” value was -5.38% (inactive). Consider `CCn1c(SCC(=O)N/N=C/C=C/c2ccccc2[N+](=O)[O-])nnc1-c1ccccc1`, for which the Potency is 7.94 µM (active). `O=C(CSc1nnc(-c2ccccc2)o1)N1CCOCC1`: the “activity, negative = inhibition” value was 8.79% (inactive). Take `COc1cc(C2CC(=O)c3cnc(NC(C)=O)nc3C2)cc(OC)c1OC` (stereo not given): the “activity, negative = inhibition” value was -3.5% (inactive). For the compound `CCc1ccc(NC(=O)C(=O)N/N=C(\C)CC(=O)NCCOC)cc1`, the “activity, negative = inhibition” value was -6.85% (inactive). Consider `Cc1csc(NC(=S)Nc2cccc(Cl)c2)n1`, for which the “activity, negative = inhibition” value was -11% (inactive). Regarding `COc1ccccc1C1CCN(C(=S)Nc2ccc(Br)cc2)CC1`, the “activity, negative = inhibition” value was -10.1% (inactive). `COc1ccc(-n2c(O)c(C=NCC(c3ccco3)N3CCCC3)c3ccccc3c2=O)cc1OC` (stereo not given): the “activity, negative = inhibition” value was -15% (inactive).

Turning to `CCn1c(CNC(=O)c2ccc(OC)c(OC)c2)nnc1SCC(=O)Nc1ccccc1`, the “activity, negative = inhibition” value was -7.28% (inactive). Same read-out and setting: under `CCOC(=O)C1(S(=O)(=O)c2ccccc2)CCN(Cc2ccccc2)CC1` stands -3.31% (inactive).

With `COc1ccc(-n2c(C)nc3c(cnn3-c3ccccc3)c2=O)cc1`, the “activity, negative = inhibition” value is -5.74% (inactive). Turning to `COc1ccc(NS(=O)(=O)c2ccc(NC(C)=O)cc2)cc1OC`, the “activity, negative = inhibition” value is 1.33% (inactive). On the same count and under the same terms, under `COC(=O)Cc1csc(Nc2c(C)n(C)n(-c3ccccc3)c2=O)n1` stands 11.6% (inactive). For the compound `COc1ccc(Cl)cc1N(CC(=O)N/N=C/c1ccc(OCC(N)=O)cc1)S(C)(=O)=O`, the “activity, negative = inhibition” value was 3.79% (inactive). Same read-out and setting: under `O=C(CCc1nnc(CCCCc2ccccc2)o1)NC(c1cccnc1)C(F)(F)F` (stereo not given) stands -2.16% (inactive); under `CCOC(=O)c1cc2ccccc2nc1C`, 5.37% (inactive). With `Cc1cc2c(cc1C)NC(c1ccccn1)C1=C(CC(C)(C)CC1=O)N2` (stereo not given), the Potency is 14.1 µM (active). Regarding `CCCCN1C(=O)c2ccc(C(=O)Nc3ccc(S(=O)(=O)N(C)C)cc3)cc2C1=O`, the Potency was 1.78 µM (active). For `CCOC(=O)N1CCN(C(=O)CSc2nc(C)nc3c2c(=O)n(C)c(=O)n3C)CC1`, the “activity, negative = inhibition” value was 1.21% (inactive). With `O=C1/C(=C\c2ccsc2)NC(=S)N1c1ccccc1`, the Potency is 28.2 µM (active). `Cc1ccc(CC2CC(=O)N(c3ccc4c(c3)OCCO4)C2=O)cc1` (stereo not given): the “activity, negative = inhibition” value is -14.9% (inactive). Take `COc1cc(C(=O)NCc2ccc3c(c2)cc(C)n3C)cc(OC)c1OC`: the “activity, negative = inhibition” value was 3.23% (inactive). `O=C(CCCN1C(=O)C2C3C=CC(C3)C2C1=O)N1CCN(c2ccccc2)CC1` (stereo not given): the Potency was 12.6 µM (active). Take `O=C(CCN1C(=O)/C(=C/c2cccs2)SC1=S)NNC(=O)c1cccc(O)c1`: the “activity, negative = inhibition” value was 1.24% (inactive).

For the compound `Cc1ccccc1CCN(CC(=O)NC1CCCCC1)C(=O)c1csnn1`, the “activity, negative = inhibition” value is -5.44% (inactive).

Regarding `NS(=O)(=O)c1ccc(NC(=S)NC(=O)c2cccc(Br)c2)cc1`, the Potency was 25.1 µM (active). For `COc1ccc(N(CC(=O)Nc2ccc(C)cc2C)S(=O)(=O)c2ccccc2[N+](=O)[O-])c(OC)c1`, the “activity, negative = inhibition” value is 4.62% (inactive). As for `CN(Cc1ccc2nsnc2c1)Cc1nc(Cc2cccc(F)c2)no1`, the “activity, negative = inhibition” value was -4.55% (inactive). Take `Cc1ccccc1CC1(CO)CCCN(C(=O)c2cc(-c3ccccc3)no2)C1` (stereo not given): the “activity, negative = inhibition” value was 6.3% (inactive). As for `COCCNC(=S)Nc1cc(S(=O)(=O)N2CCOCC2)ccc1N1CCCCC1`, the Potency was 5.01 µM (active).

On to `CCOC(=O)Nc1ccccc1N1C(=O)c2ccccc2C1=O`, for which the “activity, negative = inhibition” value was 10.7% (inactive). As for `CCCCN1C(=O)/C(=C2/C=CC=CN2C)SC1=S`, the Potency was 22.4 µM (active). Take `Cn1c(=O)n(CCc2ccccc2)c(=O)c2c1nc1n2CCCN1c1ccccc1`: the Potency is 8.91 µM (active). In the case of `Cc1cccc(C)c1Nc1nnc(SCC(=O)Nc2sccc2C#N)s1`, the “activity, negative = inhibition” value is -18.8% (inactive). In the case of `C[C@@H]1CC[C@]2(O[C@@H](CCO)C[C@H](O)[C@H]2O)O1`, the “activity, negative = inhibition” value was -4.09% (inactive). `CC(Sc1nncn1C)C(=O)Nc1cc(C(F)(F)F)ccc1N1CCOCC1` (stereo not given): the “activity, negative = inhibition” value was 8.74% (inactive). With `CCn1c(SCC(=O)NCc2ccco2)nnc1-c1ccc(N)cc1`, the “activity, negative = inhibition” value is 6.6% (inactive). Turning to `O=C(O)CCCC(=O)Nc1ccc(Oc2cccc(C(F)(F)F)c2)nc1`, the “activity, negative = inhibition” value is 9.57% (inactive).

`O=C(c1ccccc1Cl)N(Cc1ccccc1F)N1C(=O)CCCC1=O`: the “activity, negative = inhibition” value was 7.83% (inactive). Regarding `S=C(Nc1cccc(Br)c1)N1CCn2cccc2C1c1cccnc1` (stereo not given), the “activity, negative = inhibition” value was -6.93% (inactive). As for `O=C(CSc1nnc2ccccn12)c1ccccc1`, the Potency was 10 µM (active).

`CCOC(=O)/C=C/C(=O)OCC(=O)NC(c1ccccc1)c1ccccc1`: the “activity, negative = inhibition” value is 1.27% (inactive). Same read-out and setting: under `COCCCNC(=S)N1CCCC(c2nc3cc(C)c(C)cc3[nH]2)C1` (stereo not given) stands -2.51% (inactive). On to `NC(=O)COC(=O)c1sc2cc(F)ccc2c1Cl`, for which the “activity, negative = inhibition” value was 4.45% (inactive). With `C=C(C)Cn1c(N2CCCC2)nc2c1c(=O)[nH]c(=O)n2C`, the “activity, negative = inhibition” value is -7.84% (inactive). Consider `CCOC(=O)/C(=N\Nc1ccccc1Cl)N(C)C1CCS(=O)(=O)C1` (stereo not given), for which the “activity, negative = inhibition” value is 8.1% (inactive).

Regarding `O=C(c1ccco1)N1CCN(C(=O)C2CC(c3ccc(Cl)c(Cl)c3)=NO2)CC1` (stereo not given), the “activity, negative = inhibition” value was -9.91% (inactive).

For `CCC(c1nnnn1Cc1ccco1)N(CCc1ccccc1)Cc1cc2cccc(C)c2[nH]c1=O` (stereo not given), the Potency was 7.94 µM (active).

For `C/C(=N\NC(=S)NC1CCCCC1)c1ccc(C)o1`, the Potency was 12.6 µM (active). Turning to `C=CCOc1nc2c(c(=O)n(C)c(=O)n2C)n1Cc1ccc(Cl)cc1Cl`, the “activity, negative = inhibition” value was -3.47% (inactive).
